Data reported in PubChem BioAssay.
For some assays here: Measured potencies and affinities stand elsewhere. Active and inactive are the calls of the source. Unless noted, the rule behind the calls is not given here.

Target: Protein kinase 7 (PK7), Plasmodium falciparum 3D7 (PF3D7_0213400) (UniProt Q7YTF7)
Assay: inhibition of Plasmodium PK7 catalytic activity – biochemical, TCAMS antimalarial set, Kinase-Glo luminescence (AID 1159587)
Settings: recombinant PfPK7, Kinase-Glo ATP depletion luminescence

Sequence of Protein kinase 7 (PK7), Plasmodium falciparum 3D7 (PF3D7_0213400) (Q7YTF7 1-343): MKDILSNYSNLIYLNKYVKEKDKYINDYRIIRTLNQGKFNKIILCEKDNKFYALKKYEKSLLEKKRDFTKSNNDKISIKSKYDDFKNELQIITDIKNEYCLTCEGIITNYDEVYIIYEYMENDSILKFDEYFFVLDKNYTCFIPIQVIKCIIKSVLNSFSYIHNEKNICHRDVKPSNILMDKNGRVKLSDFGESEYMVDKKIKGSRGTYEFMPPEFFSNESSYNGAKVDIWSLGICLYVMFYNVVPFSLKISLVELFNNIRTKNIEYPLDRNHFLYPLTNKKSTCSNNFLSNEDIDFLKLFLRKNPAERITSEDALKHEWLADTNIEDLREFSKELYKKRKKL

outcome, inactive:
Cc1ccccc1C1CCN(C2CCC(NC(=O)c3cc4cc(C(C)C)ccc4[nH]3)CC2)CC1 (stereo not given)
CCN(CC)CCCC(C)Nc1cc(C=Cc2ccccc2Cl)nc2cc(Cl)ccc12 (stereo not given)
N/C(=N\c1ncccn1)Nc1cccc(Cc2ccccc2)n1
Cc1cc([N+](=O)[O-])ccc1N1CCN(CCCCNC(=O)c2ccc(NC(=O)c3ccc(Cl)cc3)cc2)CC1
Cc1ccc(OCC2CCN(c3ncc(C(=O)NCCCN4CCCC4=O)cc3Cl)CC2)cc1
NC1CCN(Cc2cccc(-c3ccc(-c4nc5ccccc5[nH]4)cc3)c2)C1 (stereo not given)
O=C(/C=C/c1ccccc1Cl)NC1CCC(CN2CCC(c3c[nH]c4ccncc34)CC2)CC1 (stereo not given)
COC(=O)c1cccc(CNCc2ccc(-c3cccc(-c4nc5c(C)cccc5[nH]4)c3)cc2)c1
Cc1cccc2[nH]c(-c3cccc(-c4cccc(NC(=O)CNC(=O)c5ccc(O)cc5)c4)c3)nc12
CC(=O)NCCNc1nccc(N2CCc3ncnc(Nc4ccc(OCc5cccc(F)c5)c(Cl)c4)c3C2)n1
COc1ccc(-c2cccc(NC(=O)c3cccc(Cl)c3)c2)cc1CN(C)CCN(C)C
O=C(NCC1Cc2cc(Oc3ccccc3)ccc2O1)c1ccc([N+](=O)[O-])o1 (stereo not given)
CCCCn1c(SC(C)C)nc2c(c1=O)C1(CCCCC1)Cc1ccccc1-2
CC(=O)Nc1ccc(S(=O)(=O)N2CCN(c3nc(NC4CCCC4)c4ccccc4n3)CC2)cc1
Cc1ccc(O)cc1Nc1ccnc2ccc(-c3csc(CNCCN4CCOCC4)n3)cc12
COc1ccc(Cc2c(C)nc3nc(N)nc(N)c3c2C)cc1
Cc1cccc2[nH]c(-c3ccc(-c4ccc(NC(=O)C(C)CN(C)C)cc4)cc3)nc12 (stereo not given)
COc1ccc(CNC2CCN(C)CC2)cc1-c1ccc(S(=O)(=O)NCCc2ccccn2)cc1
CCCNc1ccc(-c2cc(C(N)=O)c3[nH]cc(C4CCN(S(=O)(=O)CC)CC4)c3c2)cn1
COc1cc(-c2ccccc2)ccc1C(=O)Nc1ccc2c(c1)N(C)CCC2
O=C(Nc1ccc2nccc(N3CCN4CCC[C@H]4C3)c2c1)c1ccc(Cl)c(Cl)c1
O=C(/C=C/c1ccc(Cl)c(Cl)c1)NCCCCCCN1CCN(C(=O)Nc2cccc(Cl)c2)CC1
Fc1cccc(COc2ccc(Nc3ncnc4ccc(-c5nnc(C(F)(F)F)o5)cc34)cc2Cl)c1
CC(C)c1sc(N2CCN(C)CC2)nc1C(=O)Nc1cccc2c1CCCC2
COc1ccc2c(NN=Cc3ccc(F)cc3)cc(C)nc2c1
COc1ccc(C=NNc2cc(C)nc3ccccc23)cc1OC
O=S(=O)(c1ccc(Oc2ccccc2)cc1)N(CCC(O)(C(F)(F)F)C(F)(F)F)Cc1cccc(O)c1
COc1cc(CNCCCCCCNCc2cc(OC)c(OC)c3ccccc23)c2ccccc2c1OC
CC(C)(C)c1ccc(OCCCON2C(N)=NC(N)=NC2(C)C)cc1
Cc1cc(C(F)(F)F)n2nc(C3CCN(Cc4cc(C)c(O)c(C)c4)C3)cc2n1 (stereo not given)
COc1cc2nc(N(C)CC3COc4ccccc4O3)nc(N)c2cc1OC (stereo not given)
OCC1CCN(Cc2cccc(-c3ccc(-c4nc5ccc(C(F)(F)F)cc5[nH]4)s3)c2)CC1
CCN(CC)CCn1c2ccccc2c2ccc(C(=O)Nc3ccc4sc(C)nc4c3)cc21
O=C(Nc1ccnc(N2C[C@H]3C[C@@H]2CN3Cc2cccc(O)c2)c1)c1ccc(F)cc1
COc1cc2nc(N3CCC(CNC(=O)c4ccc(-c5ccc(-c6noc(C)n6)cc5C)cc4)CC3)nc(N)c2cc1OC
Cc1cc(C(F)(F)F)nn1-c1ccc(NC(=O)c2ccco2)cc1
Cc1nc(-c2ccncc2)sc1C(=O)Nc1ccc(Cl)cc1C(=O)Nc1ccc(Cl)cc1
CS(=O)(=O)c1ccc(CNCc2cccc(-c3ccc(-c4nc5ccc(C(F)(F)F)cc5[nH]4)cc3)c2)cc1
Cn1cc(C2CCN(CCCCCNC(=O)/C=C/c3ccc(Cl)c(Cl)c3)CC2)c2cc(O)ccc21
CC1CN(Cc2ccccc2)CCN1c1ccc(NC(=O)c2cccs2)cc1 (stereo not given)

Target: Calcium-dependent protein kinase 4 (Plasmodium falciparum (isolate 3D7)) (UniProt Q8IBS5)
Assay: PfCDPK4 kinase inhibitors, biochemical, TCAMS library (AID 1159588; cut-off not given, nearly all actives have IC50 up to about 0.91 µM)
Settings: recombinant PfCDPK4, Kinase-Glo ATP depletion luminescence

Sequence of Calcium-dependent protein kinase 4 (Plasmodium falciparum (isolate 3D7)) (Q8IBS5 whole entry, looked up): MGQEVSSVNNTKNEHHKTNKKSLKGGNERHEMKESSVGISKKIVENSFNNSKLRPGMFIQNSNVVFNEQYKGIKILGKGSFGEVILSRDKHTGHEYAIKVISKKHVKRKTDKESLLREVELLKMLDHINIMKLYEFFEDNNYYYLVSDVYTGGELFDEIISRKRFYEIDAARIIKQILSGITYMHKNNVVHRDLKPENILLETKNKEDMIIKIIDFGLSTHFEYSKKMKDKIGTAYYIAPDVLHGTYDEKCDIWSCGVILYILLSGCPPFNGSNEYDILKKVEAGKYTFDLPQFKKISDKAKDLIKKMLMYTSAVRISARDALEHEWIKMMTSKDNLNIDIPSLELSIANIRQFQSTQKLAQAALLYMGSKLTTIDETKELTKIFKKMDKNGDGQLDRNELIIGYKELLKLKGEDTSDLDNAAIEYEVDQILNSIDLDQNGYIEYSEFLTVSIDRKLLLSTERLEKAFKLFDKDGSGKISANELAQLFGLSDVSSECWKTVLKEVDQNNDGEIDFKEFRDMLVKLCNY

outcome, inactive:
Cc1ccccc1C1CCN(C2CCC(NC(=O)c3cc4cc(C(C)C)ccc4[nH]3)CC2)CC1 (stereo not given)
CCN(CC)CCCC(C)Nc1cc(C=Cc2ccccc2Cl)nc2cc(Cl)ccc12 (stereo not given)
N/C(=N\c1ncccn1)Nc1cccc(Cc2ccccc2)n1
Cc1cc([N+](=O)[O-])ccc1N1CCN(CCCCNC(=O)c2ccc(NC(=O)c3ccc(Cl)cc3)cc2)CC1
Cc1ccc(OCC2CCN(c3ncc(C(=O)NCCCN4CCCC4=O)cc3Cl)CC2)cc1
NC1CCN(Cc2cccc(-c3ccc(-c4nc5ccccc5[nH]4)cc3)c2)C1 (stereo not given)
O=C(/C=C/c1ccccc1Cl)NC1CCC(CN2CCC(c3c[nH]c4ccncc34)CC2)CC1 (stereo not given)
COC(=O)c1cccc(CNCc2ccc(-c3cccc(-c4nc5c(C)cccc5[nH]4)c3)cc2)c1
Cc1cccc2[nH]c(-c3cccc(-c4cccc(NC(=O)CNC(=O)c5ccc(O)cc5)c4)c3)nc12
CC(=O)NCCNc1nccc(N2CCc3ncnc(Nc4ccc(OCc5cccc(F)c5)c(Cl)c4)c3C2)n1
COc1ccc(-c2cccc(NC(=O)c3cccc(Cl)c3)c2)cc1CN(C)CCN(C)C
O=C(NCC1Cc2cc(Oc3ccccc3)ccc2O1)c1ccc([N+](=O)[O-])o1 (stereo not given)
CCCCn1c(SC(C)C)nc2c(c1=O)C1(CCCCC1)Cc1ccccc1-2
CC(=O)Nc1ccc(S(=O)(=O)N2CCN(c3nc(NC4CCCC4)c4ccccc4n3)CC2)cc1
Cc1ccc(O)cc1Nc1ccnc2ccc(-c3csc(CNCCN4CCOCC4)n3)cc12
COc1ccc(Cc2c(C)nc3nc(N)nc(N)c3c2C)cc1
Cc1cccc2[nH]c(-c3ccc(-c4ccc(NC(=O)C(C)CN(C)C)cc4)cc3)nc12 (stereo not given)
COc1ccc(CNC2CCN(C)CC2)cc1-c1ccc(S(=O)(=O)NCCc2ccccn2)cc1
CCCNc1ccc(-c2cc(C(N)=O)c3[nH]cc(C4CCN(S(=O)(=O)CC)CC4)c3c2)cn1
COc1cc(-c2ccccc2)ccc1C(=O)Nc1ccc2c(c1)N(C)CCC2
O=C(Nc1ccc2nccc(N3CCN4CCC[C@H]4C3)c2c1)c1ccc(Cl)c(Cl)c1
O=C(/C=C/c1ccc(Cl)c(Cl)c1)NCCCCCCN1CCN(C(=O)Nc2cccc(Cl)c2)CC1
Fc1cccc(COc2ccc(Nc3ncnc4ccc(-c5nnc(C(F)(F)F)o5)cc34)cc2Cl)c1
CC(C)c1sc(N2CCN(C)CC2)nc1C(=O)Nc1cccc2c1CCCC2
COc1ccc2c(NN=Cc3ccc(F)cc3)cc(C)nc2c1
COc1ccc(C=NNc2cc(C)nc3ccccc23)cc1OC
O=S(=O)(c1ccc(Oc2ccccc2)cc1)N(CCC(O)(C(F)(F)F)C(F)(F)F)Cc1cccc(O)c1
COc1cc(CNCCCCCCNCc2cc(OC)c(OC)c3ccccc23)c2ccccc2c1OC
CC(C)(C)c1ccc(OCCCON2C(N)=NC(N)=NC2(C)C)cc1
Cc1cc(C(F)(F)F)n2nc(C3CCN(Cc4cc(C)c(O)c(C)c4)C3)cc2n1 (stereo not given)
COc1cc2nc(N(C)CC3COc4ccccc4O3)nc(N)c2cc1OC (stereo not given)
OCC1CCN(Cc2cccc(-c3ccc(-c4nc5ccc(C(F)(F)F)cc5[nH]4)s3)c2)CC1
CCN(CC)CCn1c2ccccc2c2ccc(C(=O)Nc3ccc4sc(C)nc4c3)cc21
O=C(Nc1ccnc(N2C[C@H]3C[C@@H]2CN3Cc2cccc(O)c2)c1)c1ccc(F)cc1
COc1cc2nc(N3CCC(CNC(=O)c4ccc(-c5ccc(-c6noc(C)n6)cc5C)cc4)CC3)nc(N)c2cc1OC
Cc1cc(C(F)(F)F)nn1-c1ccc(NC(=O)c2ccco2)cc1
Cc1nc(-c2ccncc2)sc1C(=O)Nc1ccc(Cl)cc1C(=O)Nc1ccc(Cl)cc1
CS(=O)(=O)c1ccc(CNCc2cccc(-c3ccc(-c4nc5ccc(C(F)(F)F)cc5[nH]4)cc3)c2)cc1
Cn1cc(C2CCN(CCCCCNC(=O)/C=C/c3ccc(Cl)c(Cl)c3)CC2)c2cc(O)ccc21
CC1CN(Cc2ccccc2)CCN1c1ccc(NC(=O)c2cccs2)cc1 (stereo not given)
